Reference: PubChem BioAssay AID624125 (The Scripps Research Institute Molecular Screening Center, 2012)
Screen size: about 360,000 compounds; about 2,600 (0.72%) were called active.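 The calls were made as follows: active = inhibition above its plate's cutoff, the mean inhibition of sample wells plus 3 SD (cut at about 27% in these data); inactive = the rest.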 What follows is part of a selection rich in actives, with near analogues and random picks from the rest.

target: Muscarinic acetylcholine receptor M4 (Homo sapiens) (UniProt P08173); test: CHRM4 blockers of acetylcholine calcium response – CHO cells, Fluo-8 calcium fluorescence, primary screen (AID 624125); conditions: CHO-hM4 cells, ACh EC80, Fluo-8 calcium fluorescence; at 3 µM; stronger effect = higher value;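 also: 0% = acetylcholine EC80 with DMSO and 100% = DMSO without agonist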
Sequence (P08173 whole entry, looked up): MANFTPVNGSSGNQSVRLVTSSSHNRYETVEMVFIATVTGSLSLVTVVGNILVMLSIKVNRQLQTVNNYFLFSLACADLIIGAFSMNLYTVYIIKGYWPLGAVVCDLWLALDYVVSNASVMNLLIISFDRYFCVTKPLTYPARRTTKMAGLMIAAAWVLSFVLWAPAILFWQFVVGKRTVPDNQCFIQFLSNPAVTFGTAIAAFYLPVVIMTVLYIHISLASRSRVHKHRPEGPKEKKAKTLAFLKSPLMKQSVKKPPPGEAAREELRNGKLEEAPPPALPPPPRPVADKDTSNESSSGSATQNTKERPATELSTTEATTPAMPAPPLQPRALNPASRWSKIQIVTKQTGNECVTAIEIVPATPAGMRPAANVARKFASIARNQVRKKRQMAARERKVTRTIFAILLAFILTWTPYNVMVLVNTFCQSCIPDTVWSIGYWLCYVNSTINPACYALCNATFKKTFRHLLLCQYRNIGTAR

inhibition, inactive:
COc1ccc(C(=O)Oc2ccc(-c3nnco3)cc2)cc1S(=O)(=O)N1CCOCC1 -11.2%, CCN(CC(=O)Nc1ccc(NC(C)=O)cc1)C(=O)C1CC(=O)N(Cc2ccc(C)cc2)C1 (stereo not given) -10%, C=CCOC(=O)C1=C(C)N=C2SCCC(=O)N2C1/C=C/c1ccccc1OC (stereo not given) 1.49%, NS(=O)(=O)c1ccc(CCNC(=O)c2ccc([N+](=O)[O-])cc2[N+](=O)[O-])cc1 5.77%, CCOc1ccc(N(CC)S(=O)(=O)c2cccc3nsnc23)cc1 4.82%, Cc1ccc(S(=O)(=O)N2CCOCC2)cc1C(=O)NC(=S)N(Cc1ccccc1)C(C)C 0.9%, C=CCn1c(SCC(=O)NCc2ccccc2)nnc1-c1cc(Br)ccc1O 10.6%, O=C(CN1CCCCCC1)Nc1ccc(Cl)cc1F -14.1%, CCOC(=O)C1Nc2ccc(C(F)(F)F)cc2C2C=CCC12 (stereo not given) -1.13%, CCC(=O)Nc1cc(C(F)(F)F)ccc1N1CCCC1 3.82%, O=C(NNC(=O)C1C2CCC(C2)C1C(=O)O)c1ccc(Cl)cc1 (stereo not given) 2.59%, Cc1nc2ccc(C(=O)N(C)CC3CCCN(CCc4ccc(Cl)cc4)C3)cc2[nH]1 (stereo not given) 19.4%, C[C@H]1CN([C@@H](C)CO)C(=O)CCCn2nncc2CO[C@@H]1CN(C)S(=O)(=O)c1cccc(C#N)c1 -12.9%, OC(C#CCN1CCOCC1)(c1ccccc1)C1CCCCC1 (stereo not given) 10.4%, CC(C)N1CCC(N2CCN(Cc3cccnc3)CC2CCO)CC1 (stereo not given) -8.19%, O=S(=O)(c1cccc(-c2cn3ccccc3n2)c1)N1CCCC1 -2.49%, O=C(N/N=C/c1sc(N2CCCCC2)nc1-c1cccs1)c1cccnc1 -11.5%, O=C1NC(=O)C(c2ccc(Cl)cc2)N1 (stereo not given) -2.3%, Cc1ccc(C)c(N2CCN(C(=O)Cn3ncn4cccc4c3=O)CC2)c1 -6.41%, Cc1ccc2c(C)c(C(=O)N(C)Cc3ccncn3)oc2c1C -3%, O=C(NCC(c1cccs1)N1CCOCC1)c1cc(Cl)ccc1[N+](=O)[O-] (stereo not given) -29.6%, CCN(CC(=O)NCc1cccs1)S(=O)(=O)c1ccc(NC(C)=O)cc1 16.2%, O=C(CNS(=O)(=O)c1ccc2c(c1)OCCCO2)N1CCN(c2ccc(F)cc2)CC1 -7.25%, Cc1ccc(OCc2cc(C(=O)N(C)CCn3ccnc3C)no2)cc1C -0.14%, CC1(c2cccc(Br)c2)NC(=O)N(CC(=O)NCCC2=CCCCC2)C1=O (stereo not given) -1.54%, CCCCC[C@@H]1C=C(C(=O)OCC)[C@H](c2ccccc2)N1S(=O)(=O)c1ccc(C)cc1 -11.2%, Cc1ccc(S(=O)(=O)N2CCC(C(=O)N[C@@H](C)C(=O)NCc3ccccc3)CC2)cc1 -7.25%, COc1cc(/C=C2\SC(=O)NC2=O)ccc1OCc1ccc(Cl)nc1 -5.37%, COc1cc2c3c(c1)/C(=C1/SC(=S)NC1=O)C(=O)N3C(C)(C)C=C2C 9.66%, CC(OC(=O)c1ccc(NS(=O)(=O)c2ccc3[nH]c(=O)[nH]c3c2)cc1)C(=O)Nc1cccc(Cl)c1Cl (stereo not given) 5.91%, COc1ccc(CCN2C(=O)N(c3ccc(OC)cc3)C(=O)C2CC(=O)Nc2ccc(OC)cc2)cc1 (stereo not given) -16.8%, O=C(O)CC12CC3CC(C1)CC(n1ncc(NCc4ccc(F)cc4)c(Cl)c1=O)(C3)C2 4.05%, CC1=NN(c2cccc(Cl)c2)C(=O)C12CC(C)=C(C)CS2 (stereo not given) -0.34%, CC(C)CNC(=S)NC(=O)c1ccc(Cl)cc1 -0.83%, COc1cccc2sc3cc(NCC[C@@H]4CCCN4C)ccc3c(=O)c12 -7.94%, CCCCOc1ccc(C(C)(O)CCN2CCOCC2)cc1 (stereo not given) 3.58%, CCc1ccc(NC2Nc3cc(C)nn3S2)cc1 (stereo not given) 4.8%, COc1ccc(CC2(CO)CCN(Cc3cnn(C)c3)CC2)cc1 -5.66%, COc1cc(C(=O)NCc2nnc(SCC(=O)Nc3nc4ccc(C)cc4s3)o2)cc(OC)c1OC 1.54%, Cc1ccccc1C(OCC(O)CN1CCCCC1CCO)c1ccccc1 (stereo not given) 8.86%, O=C(Nc1c2c(nn1-c1ccc(F)cc1)CS(=O)C2)C12CC3CC(CC(C3)C1)C2 (stereo not given) -0.1%, O=C(Nc1ccc(F)cc1)C1CCN(C(=O)c2ccc([N+](=O)[O-])cc2)CC1 -7.19%, CN(C)Cc1ccccc1C1(O)c2ccccc2CSc2ccccc21 (stereo not given) 22.2%, CCOc1ccc(S(=O)(=O)Nc2ccc(C(=O)NCCCN3CCCC3=O)cc2)cc1 -0.83%, N/C(=N\OC(=O)CCCC(=O)O)c1ncc(C(F)(F)F)cc1Cl 3.64%, O=c1[nH]c(=O)n(Cc2ccco2)c2c1C(C(F)(F)F)(C(F)(F)F)N=C(c1ccco1)N2 4%, CCOC(=O)N1CCN(C(=O)c2ccc3c(c2)N(Cc2ccc(C)cc2)CCS3)CC1 -7.97%, C=CC1=C(C(=O)O)N2C(=O)[C@@H](NC(=O)/C(=N/OCC(=O)O)c3csc(N)n3)[C@H]2SC1 -12.2%, COc1ccccc1CNc1nc(Nc2ccccc2Cl)c2sccc2n1 3.54%, CN(CCc1ccccn1)C(=O)c1ccc(OC2CCN(Cc3ccccn3)CC2)cc1 10.3%, CCS(=O)(=O)c1ccc2c(c1)N(S(=O)(=O)c1ccccc1)CC(C(=O)O)O2 (stereo not given) 0.74%, CCc1ccc(S(=O)(=O)NCC(O)COc2ccc(OC)cc2)cc1 (stereo not given) -13%, CCOc1ccc(CN2CCN(Cc3ccc(C)o3)CC2CCO)cc1 (stereo not given) 1.46%, Cc1n[nH]c(=O)c2c(NC(=O)CSc3cc(Cl)ccc3Cl)oc(C)c12 -3.66%, CCCCN(C)c1ccc([N+](=O)[O-])cc1 12.1%, O=C1CCc2cc(S(=O)(=O)Nc3ccc(C(F)(F)F)cc3)cc3c2N1CC3 -14.8%, CCC(=O)OCc1c(C(F)(F)F)nn(C)c1Oc1cccc(C(F)(F)F)c1 9.7%, C=CCn1c(N)cc(=O)nc1SCC(=O)Nc1cccc2ccccc12 0.21%, CSCCC1NC(=O)N(CC(=O)Nc2cccc(S(=O)(=O)N3CCCCCC3)c2)C1=O (stereo not given) -15.2%, COc1cccc(/C=C/C(=O)OCC(=O)N2CCCc3ccccc32)c1 -7.08%, CCCCNC(=O)CSc1nc2ccc(NC(=O)CSc3nnc(N)s3)cc2s1 4.39%, CCN(CC)CCNCC(=O)Nc1ccc(Oc2ccccc2)cc1 -0.82%, CC(CN1CCCCC1)c1ccccc1 (stereo not given) 5.04%, CCCn1nc(C(=O)N2CCCc3ccccc32)c2ccccc2c1=O 3.11%, OC[C@@H]1CN(Cc2ccc(-c3ccccc3)cc2)C[C@H](n2cnc3c(NC4CCCC4)ncnc32)O1 19.1%, Cc1cccc(C)c1Nc1nnc(SCC(=O)NCCCN2CCCC2=O)s1 -0.57%, CN(C)c1ccc(N/C=C/C(=O)C(F)(F)F)cc1 -4.11%, Cc1c(C(=O)Nc2ccccc2)sc2nc3n(c(=O)c12)CCCCC3 -0.96%, NS(=O)(=O)c1ccc(NC(=O)COC(=O)C2(c3ccc(F)cc3)CCCC2)cc1 1.71%, Cc1ccc(C(=O)OCC(=O)NC(=O)Cc2ccccc2)c(O)c1 3.16%, Cc1cccc(C)c1NC(=O)c1ccc(CN2CCc3ccccc3C2)cc1 12.8%, O=C(COc1ccc(S(=O)(=O)NCc2ccccc2)cc1)N1CCOCC1 4.93%

inhibition, active:
CN1CCN(C2Cc3ccc(Cl)cc3Sc3ccc(F)cc32)CC1 (stereo not given) 38.1%, O=C1CSC(c2ccc(Cl)cc2)N1 (stereo not given) 27.7%, Cc1cccc2c1-c1sc(C(=O)NCCCN3CCc4ccccc4C3)cc1CO2 45.9%, Cn1cnnc1Sc1ccc(CN2CCN(C3CCCC3)C(CCO)C2)o1 (stereo not given) 42.6%, CCn1c(CNC(=O)c2cc(OC)c(OC)c(OC)c2)cc2cc(C)ccc21 28.2%, N=c1c2c3c(sc2nc2n1CCCCC2)CCCC3 46.3%, c1ccc2c(C[n+]3csc4ccccc43)cccc2c1 30.1%, O=C1C=C(c2ccc(Cl)cc2)C(=O)N1Nc1ccccc1 32%, CCCN(CCc1ccccc1)C1CCc2c(O)cccc2C1 (stereo not given) 50.8%, CN(O)C(=S)c1ccccc1 31.7%, O=C1/C(=C\c2ccc([N+](=O)[O-])cc2)CS(=O)(=O)C/C1=C/c1ccc([N+](=O)[O-])cc1 26.7%, Cc1cccc(CSc2nc3c(c(=O)n2C)SCC3)c1 30.4%, Nc1c(C(=O)c2cccs2)sc2nsc(SCCN3CCCCC3)c12 42%, O=C(CN1CCCCCC1)N1c2ccccc2Sc2ccc(C(F)(F)F)cc21 98%, CC(=O)c1c(C)[nH]c(C(=O)COC(=O)c2cccc(S(=O)(=O)N(C)c3ccccc3)c2)c1C 54.5%, COc1ccc(NC(=O)/C(Cl)=C(/Cl)S(=O)Cc2ccc(C)cc2)cn1 (stereo not given) 50.8%, CCN(CC)CCCC(C)n1c2nc(=O)[nH]c(=O)c-2nc2cc(Cl)ccc21 (stereo not given) 38.6%, CN(CC1CCCN(CCc2cccc(C(F)(F)F)c2)C1)C(=O)c1ccc2nc[nH]c2c1 (stereo not given) 41%
